Source: PubChem BioAssay
ABHD5-PLIN5 inh: ABHD5-PLIN5 interaction inhibitors, primary screen, cell lysate, split luciferase complementation, luminescence | inhibition, % at 4 µM | AID 602281, 2012 | Split G. princeps luciferase complementation, 4 h | Perilipin-5 (Homo sapiens) + 1-acylglycerol-3-phosphate O-acyltransferase ABHD5 (Homo … | hit rate 0.78% among 360,000;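 active = inhibition above the mean inhibition across every tested compound plus 3 SD, cut at about 22% in these data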;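 note: 0% = DMSO only wells and the 100% control is not disclosed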
NOD2-RIPK2 inh: NOD2-RIPK2 binding disruptors in cells, primary screen, fluorescence, CHO cells, BLA complementation. hit rate 0.38% among 360,000. CCF4 ratio. inhibition, % at 4.98 µM. Receptor-interacting serine/threonine-protein kinase 2 (Homo sapiens), O43353; in the data active = inhibition above about 21%;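 note: 0% = vehicle only and 100% = reference blocker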
Granule exo inh: LAMP-1 surface exposure blockers, TALL-104 cells – cell-based, flow cytometry, MLPCN library, primary screen. TALL-104 LAMP-1 surface exposure; cells stimulated with thapsigargin and PMA. inhibition, % at 10 µM. AID 651702, 2012. hit rate 0.66% among 360,000;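 active = inhibition above about 55%, limit read from the data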
PRMT1 FP inh: PRMT1 methyltransferase inhibitors, primary screen, biochemical, fluorescence polarization; hit rate 1.3% among 370,000; recombinant PRMT1, activity-based probe fluorescence polarization; inhibition, % at 2.79 µM; Protein arginine N-methyltransferase 1 (Homo sapiens), Q99873;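 active = inhibition above about 21% made by adding two undisclosed values, limit read from the data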
TLR9-MyD88 block: inhibitors of TLR9-MyD88 association in cells, primary screen, cell-based, CHO, BLA complementation, fluorescence; Toll-like receptor 9 (Homo sapiens) + Myeloid differentiation primary response protein …; CCF4 FRET ratio; inhibition, % at 4.98 µM; hit rate 0.21% among 340,000; AID 504734, 2011;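 active = inhibition above the mean over all tested compounds plus 3 SD, cut at about 21% in these data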;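 note: 0% = DMSO only wells and 100% = clavulanate BLA inhibitor control wells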
TLR4 MyD88 comp: inhibitors of TLR4-MyD88 association in cells, primary screen, cell-based, HeLa CL3-4, BLA complementation, FRET ratio; Toll-like receptor 4 (Homo sapiens) + Myeloid differentiation primary response protein …; HeLa CL3-4 TLR4/MyD88 BLA complementation; inhibition, % at 8.4 µM; hit rate 0.18% among 200,000; AID 861, 2007; in the data active = inhibition above about 25%;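 note: 0% = vehicle and 100% = reference inhibitor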
PRMT1 inh conf: PRMT1 methyltransferase inhibitors, confirmation, biochemical, fluorescence polarization, triplicate. AID 687036, 2013. shares compounds with PRMT1 FP inh. hit rate 42% among 3,300. recombinant His-PRMT1, activity-based probe fluorescence polarization. inhibition, % at 2.79 µM;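 active = mean inhibition across replicates above the hit cutoff derived for the earlier primary screen, cut at about 22% in these data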
Numbers without * were called inactive; nt = not tested or not shown. The list is not random: actives were taken first. Their share in the collection is about 2.6%.

SMILES | ABHD5-PLIN5 inh | NOD2-RIPK2 inh | Granule exo inh | PRMT1 FP inh | TLR9-MyD88 block | TLR4 MyD88 comp | PRMT1 inh conf
CC(=O)Nc1ccc(NC(=O)CSc2nnc(-c3n[nH]c4c3CCC4)n2N)cc1 | nt | nt | nt | -6 | nt | nt | nt
CCOC(=O)C1=C(C)N=c2s/c(=C/c3cccc([N+](=O)[O-])c3O)c(=O)n2C1c1ccccc1 (stereo not given) | 4 | 2 | -2 | 49* | 5 | nt | 41*
CC(=O)Nc1sc(N/N=C\c2cccc(Cl)c2)nc1-c1cccs1 | -23 | -5 | 13 | 11 | -2 | 5 | nt
CCOC(=O)c1ccccc1NS(=O)(=O)c1ccc(OCC)cc1 | 3 | 2 | 5 | 0 | 4 | 7 | nt
Cc1ccc(-n2c(SCC(=O)c3ccc(-c4ccccc4)cc3)nnc2-c2ccc(C(C)(C)C)cc2)cc1 | nt | nt | nt | -3 | nt | nt | nt
CC(O)C(NC(=O)OCc1ccccc1)C(=O)OCc1ccccc1 (stereo not given) | 15 | 7 | 3 | -1 | -1 | nt | nt
COC(=O)C1=C(C)N(Cc2ccccc2C(F)(F)F)C(=NCc2ccc3c(c2)OCO3)NC1c1cccc(C(F)(F)F)c1 (stereo not given) | nt | nt | nt | -2 | nt | nt | nt
CCn1c(C)c(C(C)=O)c(N2CCN(c3ccccc3)CC2)nc1=S | -20 | 3 | -2 | 37* | -3 | -8 | 2
c1ccc(Cn2c(SCC3CCCCC3)nnc2-c2cccnc2)cc1 | nt | nt | nt | 46* | nt | nt | -4
CN1CCCCC(NC(=O)CCl)C1=O (stereo not given) | nt | nt | nt | 2 | nt | nt | nt
COc1cccc(C2C3=C(N=c4s/c(=C\c5cccc(O)c5)c(=O)n42)c2ccccc2CC3)c1OC (stereo not given) | 1 | 3 | 17 | 0 | -3 | 12 | nt
CC(OC(=O)/C=C/c1ccc2ccccc2n1)C(=O)N(C)c1ccccc1 (stereo not given) | -1 | -9 | 0 | -1 | 4 | nt | nt
Cc1cc(C)nc(SCNC(=O)c2ccccc2)n1 | -1 | -11 | -1 | 34* | 0 | -4 | -2
Cc1c(C2Nc3ccccc3NC3=C2C(=O)CC(C)(C)C3)cnn1C (stereo not given) | -29 | 7 | 3 | 27* | 13 | 7 | 0
C=CCn1c(SCC(=O)Nc2ccc(-c3nc4ccc(C)cc4s3)cc2)nnc1-c1ccccc1 | -6 | -2 | -4 | 4 | 0 | -5 | nt
Cc1cccc(NC(=O)C(NS(=O)(=O)c2ccc3c(c2)CCC(=O)N3)c2ccccc2)n1 (stereo not given) | -4 | 4 | -3 | 47* | -7 | -8 | 48*
Clc1ccc(-c2nc3nc4ccccc4nc3n2Cc2ccco2)cc1 | 10 | 15 | 2 | 27* | 9 | 2 | 13
CCNc1nc(NCC)n2c(SCC(=O)Nc3ccccc3F)nnc2n1 | -7 | -6 | 8 | 27* | 5 | nt | 19
O=C(O)/C=C\C(=O)Nc1ccccc1C(=O)N1CCC(O)(c2ccc(Cl)cc2)CC1 | 5 | -9 | -33 | 29* | -5 | nt | -6
Cn1c(SSc2ccc(-c3cccnc3)n2C)ccc1-c1cccnc1 | 5 | 16 | 5 | 69* | -4 | nt | 77*
O=C1CCCCCCC1Sc1ccccc1[N+](=O)[O-] (stereo not given) | -15 | -1 | 0 | 30* | -1 | -11 | 9
O=C(C1CCN(C2CC(=O)N(c3ccc(F)cc3)C2=O)CC1)N1CCOCC1 (stereo not given) | -3 | -1 | 0 | 46* | 1 | -4 | 3
